Pf Dd2 growth – inhibitors of Plasmodium falciparum Dd2 growth | AID 1347417 | P. falciparum Dd2 growth, SYBR Green, 72 h | Potency, µM (top dose mostly 28.9 µM), for the others: at the highest dose activity, negative = inhibition, most hits filed as inhibitors | hit rate 4.3% among 120,000; active means well fitted inhibition curve with a large enough effect;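 further: plate controls were DMSO vehicle for no effect and reference drug for full effect; nearly all actives have a fitted effect of over 65% in size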
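Infected erythrocytes (Dd2, 0.3% parasitemia, 2.5% hematocrit final) are added to compound in RPMI-1640/Albumax II medium, grown 72 h at 37C in low oxygen, then lysed with saponin/Triton-X containing SYBR Green and read by fluorescence.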
* = called active by the depositor; [ ] = remark or other dose. The sample as a whole holds a higher share of hits than the screen did. Potency means the concentration at half of the fitted maximal effect.

CC1(C(=O)NCCOc2ccccc2)CCCc2cnc(Nc3cccnc3)nc21 (stereo not drawn) was read as Pf Dd2 growth -27.7%[44.1 µM].
NCc1ccccc1-c1cccc(Cl)c1 was read as Pf Dd2 growth 8.91µM*.
Screening CN1CCC(N2CCC(N3C(=O)C4(CCCCC4)C3c3ccncc3)CC2)CC1 (stereo not drawn) returned Pf Dd2 growth -0.8%.
CC(C)(C)CN1CCOC[C@H]1c1ncc(-c2ccc(S(C)(=O)=O)cc2)[nH]1 was read as Pf Dd2 growth -23.9%[44.1 µM].
For Cc1cccc(CN2CCN(C(=O)c3cnc4ccccn4c3=O)CC2=O)c1 the results were Pf Dd2 growth -2.9%.
CC(C)C[C@H](NC(=O)Cn1nc2c(cc1=O)CCCC2)C(=O)O was read as Pf Dd2 growth -13.1%.
`COc1ccccc1CNC(=O)c1ccc(Cn2ccn3nc4c(c3c2=O)CCCC4)cc1` gave Pf Dd2 growth -2.0%.
Screening COc1ccc(OC)c(CN2CCN(S(=O)(=O)c3ccccc3)CC2)c1 returned Pf Dd2 growth inactive.
`Cc1cn2nc(C(=O)NCCCc3ccccc3)cc2c(N2CCCC2)n1` gave Pf Dd2 growth inactive.
`CCOC(=O)c1c(S(=O)(=O)N2CCCC(C(=O)N3CCN(c4cccc(C)c4C)CC3)C2)c(C)n(C)c1C` (stereo not drawn) gave Pf Dd2 growth 1.12µM*.
`O=C(c1cccnc1)N1CCC2(CC1)OCCN(Cc1ccccc1)C2=O` gave Pf Dd2 growth -18.2%[44.1 µM].
For COc1ccccc1CC(=O)N[C@@H]1CN(C)C[C@H]1CN(C)C the results were Pf Dd2 growth 0.1%.
Screening Cc1nc(CN2CCN(C(C(=O)O)c3cc4ccccc4o3)CC2)cs1 (stereo not drawn) returned Pf Dd2 growth 17.1%.
Cc1cc(CNC(=O)[C@@H]2CCC[C@@H](NC(=O)C(C)(C)C)CN(C)C(=O)C2)no1 was read as Pf Dd2 growth 5.4%[44.1 µM].
For O=C(NCC(c1cccnc1)N1CCN(Cc2ccccc2)CC1)C(=O)Nc1ccc(Cl)cc1 (stereo not drawn) the results were Pf Dd2 growth 14.1µM*.
COc1ccc(C(=O)N2CCC(c3n[nH]c(=O)n3-c3ccc(C)cc3)CC2)cn1 was read as Pf Dd2 growth inactive.
Cc1n[nH]c(C)c1CCc1nc2c3ccccc3nc(SCC(=O)Nc3ccc(F)cc3)n2n1 was read as Pf Dd2 growth 8.91µM*.
Screening O=C(O)C1=NOC2CN(Cc3ccc(Cl)cc3)CC12 (stereo not drawn) returned Pf Dd2 growth 21.1%.
Screening COCCn1ncc(N2CCCC(CC(=O)Nc3ccc(C)cc3C)C2)cc1=O (stereo not drawn) returned Pf Dd2 growth inactive.
CCc1ccc(OCCSc2nc(-c3cccc(C)c3)nc3cc(=O)[nH]n23)cc1 was read as Pf Dd2 growth inactive.
COc1ccc(OCC(=O)Nc2ccc3c(c2)nc(CCNC(=O)c2ccco2)n3C)cc1 was read as Pf Dd2 growth -22.0%.
For CCc1ccc2oc(C(=O)NCC(c3ccc(Cl)cc3)N3CCOCC3)c(C)c2c1 (stereo not drawn) the results were Pf Dd2 growth 11.2µM*.
Screening CNC(=O)[C@H]1C[C@H](Oc2ccccc2)CN1Cc1ccc(OC(F)(F)F)cc1 returned Pf Dd2 growth inactive.
Screening O=C(Cc1ccccc1)N1CCC(Oc2cnc3c(ccn3-c3cncnc3)c2)CC1 returned Pf Dd2 growth 12.6µM*.
For O=[S+]1([O-])NC2(CCN(Cc3ccncc3)C2)CNc2ccccc21 (stereo not drawn) the results were Pf Dd2 growth 5.1%.
COc1ccc(OC)c(CNC(=O)c2cc3c(Cl)nc4ccccc4c3s2)c1 was read as Pf Dd2 growth 50.0%.
CCc1ccc(CNC(=O)c2nn(-c3ccc(C)cc3)c(=O)c3c2c2ccccc2n3C)cc1 was read as Pf Dd2 growth 3.1%.
For Cc1cccc(CN2C(=O)c3ccccc3S(=O)(=O)c3ccc(C(=O)NC4CCCCC4)cc32)c1 the results were Pf Dd2 growth -3.6%.
Screening O=C1CC(c2ccccc2)N(C(=O)COc2ccc(F)cc2)CCCCCCN1 (stereo not drawn) returned Pf Dd2 growth -4.4%.
Screening COc1ccc(N(C)C(=O)c2cc3c(s2)-c2ccccc2OC3)cc1 returned Pf Dd2 growth -4.4%.
For NCc1cn[nH]c1-c1ccccc1 the results were Pf Dd2 growth 7.2%.
`O=C(Nc1ccc(-c2nc3cc(NC(=O)c4ccc(F)cc4)ccc3o2)cc1)c1ccc(F)cc1` gave Pf Dd2 growth 0.6%.
`O=C(c1scc2c1OCCO2)N1CCCC(N2CCN(c3cccc(Cl)c3)CC2)C1` (stereo not drawn) gave Pf Dd2 growth -10.0%.
Screening COc1ccc(S(=O)(=O)N2CCCC(Cn3c(C)nc4cccnc43)C2)cc1 (stereo not drawn) returned Pf Dd2 growth inactive.
Screening COc1ccccc1CCN1CCCC(CN(C)C(=O)CN2C(=O)CNC2=O)C1 (stereo not drawn) returned Pf Dd2 growth 5.2%.
For COc1ccc(Cl)cc1C(=O)Nc1ccc(-c2nnc3n2CCCCC3)cc1 the results were Pf Dd2 growth 3.7%.
For Cc1ccc(-c2n[nH]c3c2C(c2cccc(O)c2)N(c2ccc(C(=O)O)cc2)C3=O)cc1 (stereo not drawn) the results were Pf Dd2 growth 20.6%.
